Assay results reported in the supplement of paper PMC10981050.
Where “and” joins values, the source holds several entries; their conditions need not be identical. Equal values may be shown once. Where a name gives a salt, the structure may show the parent alone.

Columns and labels:
Assay in all cases: cell viability relative to vehicle control; higher = less cytotoxic
Conditions in all cases: 10 µM
K562 = system: K562
How it was run: (§1)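 After removal of identity-inconsistent compounds, the Selleck bioactive, kinase and epigenetic probe libraries were screened on CRISPR-edited mutant clones and isogenic wild-type clones of four leukaemia lines. Plates were 384-well, each well holding 2000 cells in 50 µL medium and receiving a single 10 µM acoustically dispensed dose. CellTiter-Glo luminescence was read 48 h later, after the supernatant was taken off. Genedata Screener was used to express viability as percent of the on-plate vehicle control.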

MARIMO = system: MARIMO
How it was run: as §1

MOLM14 = system: MOLM14
How it was run: as §1

OCI-AML2 = system: OCI-AML2
How it was run: as §1

| SMILES | cell viability (K562; SRSF2 genotype: SRSF2 P95H/wt) | cell viability (K562; SRSF2 genotype: SRSF2 wt/wt) [%] | cell viability (MARIMO; SRSF2 genotype: SRSF2 P95H/wt) [%] | cell viability (MARIMO; SRSF2 genotype: SRSF2 wt/wt) [%] | cell viability (MOLM14; SRSF2 genotype: SRSF2 P95H/wt) [%] | cell viability (MOLM14; SRSF2 genotype: SRSF2 wt/wt) [%] | cell viability (OCI-AML2; SRSF2 genotype: P95H/wt) [%] | cell viability (OCI-AML2; SRSF2 genotype: wt/wt) [%] |
| --- | --- | --- | --- | --- | --- | --- | --- | --- |
| COc1ccc2c(c1)c(CC(=O)OCC(=O)O)c(C)n2C(=O)c1ccc(Cl)cc1 [Acemetacin (Emflex)] | 101% and 98.4% | 93.5 | 97.8 | 94.9 | 95.4 | 98.6 | 108 | 104 |
| Cc1cc2c(C(N)=O)cccc2n1-c1nc2c(c(NCc3ccccc3)n1)COCC2 | 0.8% and 0.75% | 0.74 | 0.6 | 1.05 | 0.36 | 0.42 | 0.35 | 0.49 |
| CN(C)C(=O)c1cc2cnc(Nc3ccc(N4CCNCC4)cn3)nc2n1C1CCCC1 [Ribociclib (LEE011)] | 96.4% and 111% | 110 | 68 | 64.7 | 54.2 | 46 | 62 | 57 |
| NC(=O)[C@@H](CCC(F)(F)F)N(Cc1ccc(-c2ncon2)cc1F)S(=O)(=O)c1ccc(Cl)cc1 | 92.5% and 98.1% | 93.9 | 84.8 | 96.6 | 88.2 | 97.9 | 106 | 104 |
| O=C(Nc1ccc2c(O)cc(S(=O)(=O)O)cc2c1)Nc1ccc2c(O)cc(S(=O)(=O)O)cc2c1 | 103% and 108% | 99.1 | 110 | 101 | 101 | 104 | 112 | 111 |
| O=C1NC(=O)/C(=C/c2ccc(-c3ccc(F)cc3O)o2)S1 | 94.7% and 95.1% | 88.4 | 75.9 | 79.2 | 89.3 | 100 | 62.3 | 59 |
| O=C1[C@H](CC[C@H](O)c2ccc(F)cc2)[C@@H](c2ccc(O)cc2)N1c1ccc(F)cc1 [Ezetimibe (Zetia)] | 86.1% and 94.8% | 102 | 80.6 | 91 | 82.7 | 90.1 | 80.8 | 88.2 |
| C=C1C2CCC(C2)C1(C)CCC=C(C)CO (stereo unspecified) [Santalol] | 106% and 103% | 98.6 | 105 | 94.3 | 106 | 104 | 102 | 101 |
| Clc1ccc(NN=C(c2ccccc2)c2ccccn2)nc1 | 17.9% and 15.3% | 20 | 3.72 | 0.76 | 1.65 | 0.71 | 5.44 | 3.14 |
| O=C(O)Cc1cccc2ccccc12 [1-Naphthaleneacetic acid] | 98% and 100% | 98.1 | 95.7 | 98.3 | 106 | 97.5 | 104 | 97.4 |
| NC(=O)c1cccc2cn(-c3ccc([C@@H]4CCCNC4)cc3)nc12 [MK-4827(Niraparib) tosylate] | 103% and 99.2% | 87.5 | 48.4 | 64.4 | 21.4 | 7.47 | 41.8 | 47.3 |
| COc1cc2c(cc1O)C[C@H]1c3cc(O)c(OC)cc3CC[N+]1(C)C2 (stereo partly specified) [Phellodendrine chloride] | 92.6% and 101% | 98.5 | 100 | 95.6 | 103 | 95.9 | 96.7 | 102 |
| O=C(CCc1ccc(O)cc1)c1c(O)cc(O)cc1O[C@@H]1O[C@H](CO)[C@@H](O)[C@H](O)[C@H]1O [Phlorizin (Phloridzin)] | 104% and 94.2% | 92.3 | 93 | 102 | 92.2 | 94.8 | 90.1 | 91.7 |
| COc1ccc(C(=O)O)cc1O [Isovanillic acid] | 97.7% and 89.4% | 95.3 | 85.2 | 97.5 | 87.1 | 90.6 | 82.2 | 86.7 |
| C[C@@H]1COCCN1c1cc(C2(S(C)(=O)=O)CC2)nc(-c2cccc3[nH]ccc23)n1 | 8.63% and 11.6% | 8.6 | 20.2 | 18 | 22.2 | 7.72 | 16.2 | 18.7 |
| O=C(CCCCCN1C(=O)c2cccc3cccc(c23)C1=O)NO [Scriptaid] | 1.69% and 12.5% | 11.4 | 4.53 | 4.11 | 0.6 | 0.53 | 0.32 | 0.98 |
| Cn1cc(-c2ccc(S(=O)(=O)n3ccc(/C=C/C(=O)Nc4ccccc4N)c3)cc2)cn1 | 15% and 29.1% | 32 | 6.4 | 5.67 | 7.6 | 2.05 | 8.31 | 8.21 |
| OC[C@H]1O[C@@H](n2cnc3c(O)nc(O)nc32)[C@H](O)[C@@H]1O [Xanthosine] | 101% and 100% | 96 | 99.9 | 101 | 99.6 | 98.5 | 93.2 | 99.7 |
| N#Cc1ccc2ncnc(NCCc3ccccc3)c2c1 [Senexin A] | 85% and 87.1% | 92.4 | 91.8 | 94 | 77.1 | 95.1 | 58.2 | 63 |
| N=C1CCCN1Cc1[nH]c(=O)[nH]c(=O)c1Cl [Tipiracil hydrochloride] | 101% and 109% | 104 | 109 | 112 | 110 | 105 | 102 | 94.7 |
| OC[C@H]1O[C@@H](Oc2ccc(O)cc2)[C@H](O)[C@@H](O)[C@@H]1O [Arbutin (Uva, p-Arbutin)] | 104% and 97.2% | 95.1 | 96.6 | 104 | 103 | 101 | 100 | 107 |

| SMILES | cell viability (K562; SRSF2 genotype: SRSF2 P95H/wt) | cell viability (K562; SRSF2 genotype: SRSF2 wt/wt) [%] | cell viability (MARIMO; SRSF2 genotype: SRSF2 P95H/wt) [%] | cell viability (MARIMO; SRSF2 genotype: SRSF2 wt/wt) [%] | cell viability (MOLM14; SRSF2 genotype: SRSF2 P95H/wt) [%] | cell viability (MOLM14; SRSF2 genotype: SRSF2 wt/wt) [%] | cell viability (OCI-AML2; SRSF2 genotype: P95H/wt) [%] | cell viability (OCI-AML2; SRSF2 genotype: wt/wt) [%] |
| --- | --- | --- | --- | --- | --- | --- | --- | --- |
| O=C(c1ccc(OCCN2CCCCC2)cc1)c1c(-c2ccc(O)cc2)sc2cc(O)ccc12 [Evista (Raloxifene Hydrochloride)] | 75.3% and 80.4% | 81.3 | 79.3 | 77.8 | 76.2 | 81.3 | 82.7 | 77.2 |
| CN1C(C(=O)Nc2ccccn2)=C(O)c2ccccc2S1(=O)=O [Piroxicam (Feldene)] | 99.5% and 103% | 100 | 97.3 | 106 | 97.6 | 105 | 104 | 105 |
| CCOC(=O)c1cc(O)c(O)c(O)c1 [Ethyl gallate] | 98.4% and 88.5% | 87.8 | 72.1 | 88.3 | 78.5 | 87.2 | 80.6 | 86.8 |
| CC[C@H](Nc1ncnc2[nH]cnc12)c1nc2cccc(F)c2c(=O)n1-c1ccccc1 | 84.3% and 82.3% | 88.8 | 65.6 | 70.5 | 57.3 | 54.8 | 51.2 | 58.6 |
| COc1cccc(C=NCCN=Cc2cccc(OC)c2[O-])c1[O-].[Cl-].[Mn+3] | 100% and 97% | 97.3 | 92 | 104 | 92.2 | 104 | 89.2 | 101 |
| COCCCc1sc(-c2ccccc2)nc1C(=O)Nc1ccccc1-c1nc2cc(CN3CCCC3)cnc2s1 | 75.7% and 55.8% | 76.6 | 82.7 | 83.6 | 76.7 | 92.5 | 52.1 | 76.2 |
| O=C(O)c1cc(/N=N/c2ccc(S(=O)(=O)Nc3ccccn3)cc2)ccc1O [Sulfasalazine (Azulfidine)] | 99% and 96.4% | 94.4 | 96.3 | 101 | 93.7 | 98.9 | 96.4 | 103 |
| Cc1nc(Nc2cnn(C3CCNCC3)c2)nc2c1N(C)C(=O)c1cc3ccccc3cc1N2C | 56% and 67.5% | 60.7 | 50.7 | 63.7 | 15.9 | 5.53 | 19.2 | 22 |
| Cc1[nH]nc2ccc(-c3cncc(OC[C@@H](N)Cc4ccccc4)c3)cc12 | 31.9% and 28.5% | 26.3 | 7.82 | 5.76 | 0.2 | 0.05 | 0.26 | 6.55 |
| Cc1cccc(-c2[nH]c(C(C)(C)C)nc2-c2ccc3nccnc3c2)n1 | 111% and 95.8% | 99.7 | 108 | 105 | 105 | 101 | 108 | 115 |
| CCCCCCCCCCCCCCCc1cccc(O)c1C(=O)O [Anacardic Acid] | 88.9% and 86.6% | 84.8 | 81.7 | 86.7 | 86.3 | 82.9 | 87.5 | 83.5 |
| COc1ccc(-n2nc(C(N)=O)c3c2C(=O)N(c2ccc(N4CCCCC4=O)cc2)CC3)cc1 [Apixaban] | 99.3% and 102% | 103 | 97.9 | 112 | 107 | 105 | 98 | 96.7 |
| CC1(C)S[C@@H]2[C@H](NC(=O)[C@H](N)c3ccccc3)C(=O)N2[C@H]1C(=O)O [Ampicillin sodium] | 99% and 108% | 102 | 109 | 109 | 102 | 107 | 109 | 95.7 |
| COc1ccc(CCC(=O)c2c(O)cc(O[C@@H]3O[C@H](CO)[C@@H](O)[C@H](O)[C@H]3O[C@@H]3O[C@@H](C)[C@H](O)[C@@H](O)[C@H]3O)cc2O)cc1O [Neohesperidin dihydrochalcone (Nhdc)] | 107% and 83.6% | 84.9 | 82.7 | 90.5 | 82.3 | 86.8 | 89.6 | 84.9 |
| CCC(=O)N1CCN(c2ccc(-n3c(=O)ccc4cnc5ccc(-c6cnc7ccccc7c6)cc5c43)cc2C(F)(F)F)CC1 [Torin 1] | 46.8% and 45.3% | 46.4 | 64.6 | 61.4 | 39.8 | 36.2 | 41.5 | 39.9 |
| OCCn1cc(-c2cnc3nnn(Cc4ccc5ncccc5c4)c3n2)cn1 | 96.9% and 99.3% | 104 | 105 | 102 | 99.4 | 100 | 97.9 | 97.9 |
| COc1ccc(-c2cc(=O)c3c(O)cc(O[C@@H]4O[C@H](CO[C@@H]5O[C@@H](C)[C@H](O)[C@@H](O)[C@H]5O)[C@@H](O)[C@H](O)[C@H]4O)cc3o2)cc1 [Linarin] | 107% and 103% | 102 | 95.8 | 101 | 111 | 102 | 103 | 98.7 |
| O=C(O)c1ccc2c3c1cccc3c(=O)n1c3ccccc3nc21 | 104% and 102% | 102 | 107 | 106 | 96.6 | 99.9 | 104 | 97.5 |
| CCOC(=O)C1=C(COCCN)NC(C)=C(C(=O)OC)C1c1ccccc1Cl (stereo unspecified) [Amlodipine (Norvasc)] | 83% and 92.4% | 84.4 | 73.8 | 78.3 | 53.3 | 62.5 | 38.9 | 50 |
| CC[C@H](C)C(=O)O[C@H]1C[C@@H](C)C=C2C=C[C@H](C)[C@H](CC[C@@H]3C[C@@H](O)CC(=O)O3)[C@H]21 [Lovastatin (Mevacor)] | 86.3% and 96.8% | 68.8 | 74 | 68.5 | 82.9 | 100 | 64.3 | 77.8 |
| Cn1nnc2c(C(N)=O)ncn2c1=O [Temozolomide] | 99.9% and 108% | 101 | 94.5 | 94.2 | 86 | 99.2 | 94.9 | 96.6 |
